Measurements taken from the supplement of paper PMC12282887.
± gives the standard deviation of the averaged measurements.

What was measured:
Assay in all cases: promoter activity interaction Z-score (Lux/OD deviation from empty-vector control); higher = stronger promoter induction by the compound
[1] = test system: E. coli BW25113 acrABp lux reporter
Summary of the method: (§1)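 E. coli BW25113 luxCDABE reporter strains grew at 37°C in 40 µl LB Lennox in 384-well plates, with OD600 and luminescence read every 30 min for 12 h. After integration over 0–8 h for wild type or 1–9 h for deletion strains, wells under 10% of the median growth value were removed. Each score is the Z-transformed residual of growth-normalised luminescence fitted against a control.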

[2] = test system: E. coli BW25113 marRABp lux reporter
Summary of the method: as §1

[3] = test system: E. coli BW25113 micFp lux reporter
Summary of the method: as §1

[4] = test system: E. coli BW25113 ompFp lux reporter
Summary of the method: as §1

[5] = test system: E. coli BW25113 robp lux reporter
Summary of the method: as §1

[6] = test system: E. coli BW25113 soxSp lux reporter
Summary of the method: as §1

[7] = test system: E. coli BW25113 tolCp lux reporter
Summary of the method: as §1

[8] = 13.7 µg/ml, genetic background: wild type
[9] = 13.7 µg/ml, genetic background: ΔmarA
[10] = 13.7 µg/ml, genetic background: Δrob
[11] = 13.7 µg/ml, genetic background: ΔsoxS
[12] = 27.5 µg/ml, genetic background: wild type
[13] = 27.5 µg/ml, genetic background: ΔmarA
[14] = 27.5 µg/ml, genetic background: Δrob
[15] = 27.5 µg/ml, genetic background: ΔsoxS
[16] = 54.9 µg/ml, genetic background: wild type
[17] = 54.9 µg/ml, genetic background: ΔmarA
[18] = 54.9 µg/ml, genetic background: Δrob
[19] = 54.9 µg/ml, genetic background: ΔsoxS
[20] = 109.8 µg/ml, genetic background: wild type
[21] = 109.8 µg/ml, genetic background: ΔmarA
[22] = 109.8 µg/ml, genetic background: Δrob
[23] = 109.8 µg/ml, genetic background: ΔsoxS

CNC[C@H](O)c1ccc(O)c(O)c1 [Adrenalin]
promoter activity interaction Z-score [1, 8]: -0.118 ± 0.26 | promoter activity interaction Z-score [1, 9]: -0.4 ± 0.56 | promoter activity interaction Z-score [1, 10]: 0.0418 ± 0.19 | promoter activity interaction Z-score [1, 11]: -0.382 ± 0.4 | promoter activity interaction Z-score [1, 12]: -0.0931 ± 0.1 | promoter activity interaction Z-score [1, 13]: 0.531 ± 0.016 | promoter activity interaction Z-score [1, 14]: -0.104 ± 0.11 | promoter activity interaction Z-score [1, 15]: -0.043 ± 0.052 | promoter activity interaction Z-score [1, 16]: -0.373 ± 0.29 | promoter activity interaction Z-score [1, 17]: 0.688 ± 0.54 | promoter activity interaction Z-score [1, 18]: -0.345 ± 0.12 | promoter activity interaction Z-score [1, 19]: -0.566 ± 0.013 | promoter activity interaction Z-score [1, 20]: -0.472 ± 0.26 | promoter activity interaction Z-score [1, 21]: 0.342 ± 0.19 | promoter activity interaction Z-score [1, 22]: 0.0555 ± 0.04 | promoter activity interaction Z-score [1, 23]: 0.539 ± 0.12 | promoter activity interaction Z-score [2, 8]: 0.121 ± 0.2 | promoter activity interaction Z-score [2, 9]: -0.289 ± 0.22 | promoter activity interaction Z-score [2, 10]: -0.0038 ± 0.073 | promoter activity interaction Z-score [2, 11]: -0.111 ± 0.21 | promoter activity interaction Z-score [2, 12]: 0.38 ± 0.26 | promoter activity interaction Z-score [2, 13]: 0.173 ± 0.6 | promoter activity interaction Z-score [2, 14]: 0.209 ± 0.28 | promoter activity interaction Z-score [2, 15]: 0.0712 ± 0.22 | promoter activity interaction Z-score [2, 16]: -0.365 ± 0.31 | promoter activity interaction Z-score [2, 17]: -0.424 ± 0.13 | promoter activity interaction Z-score [2, 18]: -0.339 ± 0.43 | promoter activity interaction Z-score [2, 19]: -0.285 ± 0.12 | promoter activity interaction Z-score [2, 20]: -0.142 ± 0.4 | promoter activity interaction Z-score [2, 21]: -0.43 ± 0.15 | promoter activity interaction Z-score [2, 22]: 0.0375 ± 0.16 | promoter activity interaction Z-score [2, 23]: 0.218 ± 0.26 | promoter activity interaction Z-score [3, 8]: -0.11 ± 0.0085 | promoter activity interaction Z-score [3, 9]: -0.0104 ± 0.018 | promoter activity interaction Z-score [3, 10]: 0.263 ± 0.12 | promoter activity interaction Z-score [3, 11]: -0.351 ± 0.072 | promoter activity interaction Z-score [3, 12]: -0.259 ± 0.091 | promoter activity interaction Z-score [3, 13]: -0.0735 ± 0.14 | promoter activity interaction Z-score [3, 14]: 0.173 ± 0.31 | promoter activity interaction Z-score [3, 15]: 0.192 ± 0.11 | promoter activity interaction Z-score [3, 16]: -0.122 ± 0.19 | promoter activity interaction Z-score [3, 17]: 0.0635 ± 0.093 | promoter activity interaction Z-score [3, 18]: 0.189 ± 0.21 | promoter activity interaction Z-score [3, 19]: -0.508 ± 0.077 | promoter activity interaction Z-score [3, 20]: -0.426 ± 0.33 | promoter activity interaction Z-score [3, 21]: -0.136 ± 0.074 | promoter activity interaction Z-score [3, 22]: 0.0853 ± 0.074 | promoter activity interaction Z-score [3, 23]: -0.142 ± 0.14 | promoter activity interaction Z-score [4, 8]: 0.379 ± 0.018 | promoter activity interaction Z-score [4, 9]: -0.309 ± 0.22 | promoter activity interaction Z-score [4, 10]: -0.171 ± 0.37 | promoter activity interaction Z-score [4, 11]: -0.679 ± 0.25 | promoter activity interaction Z-score [4, 12]: 0.362 ± 0.017 | promoter activity interaction Z-score [4, 13]: 0.00142 ± 0.52 | promoter activity interaction Z-score [4, 14]: -0.0408 ± 0.55 | promoter activity interaction Z-score [4, 15]: -0.0291 ± 0.36 | promoter activity interaction Z-score [4, 16]: -0.597 ± 0.18 | promoter activity interaction Z-score [4, 17]: 0.175 ± 0.27 | promoter activity interaction Z-score [4, 18]: -1.07 ± 0.55 | promoter activity interaction Z-score [4, 19]: -0.961 ± 0.21 | promoter activity interaction Z-score [4, 20]: -0.0147 ± 0.25 | promoter activity interaction Z-score [4, 21]: -0.377 ± 0.44 | promoter activity interaction Z-score [4, 22]: -0.876 ± 1.6 | promoter activity interaction Z-score [4, 23]: -0.239 ± 0.22 | promoter activity interaction Z-score [5, 8]: -0.189 ± 0.26 | promoter activity interaction Z-score [5, 9]: -0.738 ± 0.13 | promoter activity interaction Z-score [5, 10]: -0.362 ± 0.49 | promoter activity interaction Z-score [5, 11]: -0.567 ± 0.17 | promoter activity interaction Z-score [5, 12]: 0.83 ± 0.5 | promoter activity interaction Z-score [5, 13]: -0.178 ± 0.0036 | promoter activity interaction Z-score [5, 14]: -0.489 ± 0.6 | promoter activity interaction Z-score [5, 15]: -0.00139 ± 0.12 | promoter activity interaction Z-score [5, 16]: -0.414 ± 0.15 | promoter activity interaction Z-score [5, 17]: -0.097 ± 0.33 | promoter activity interaction Z-score [5, 18]: -0.505 ± 1.8 | promoter activity interaction Z-score [5, 19]: -0.645 ± 0.021 | promoter activity interaction Z-score [5, 20]: -0.53 ± 0.61 | promoter activity interaction Z-score [5, 21]: -0.598 ± 0.62 | promoter activity interaction Z-score [5, 22]: -1.48 ± 0.78 | promoter activity interaction Z-score [5, 23]: -1.95 ± 0.2 | promoter activity interaction Z-score [6, 8]: 0.381 ± 0.43 | promoter activity interaction Z-score [6, 9]: 0.0748 ± 0.12 | promoter activity interaction Z-score [6, 10]: 0.425 ± 0.29 | promoter activity interaction Z-score [6, 11]: -0.181 ± 0.096 | promoter activity interaction Z-score [6, 12]: 0.23 ± 0.19 | promoter activity interaction Z-score [6, 13]: 0.131 ± 0.16 | promoter activity interaction Z-score [6, 14]: 0.208 ± 0.28 | promoter activity interaction Z-score [6, 15]: 0.264 ± 0.64 | promoter activity interaction Z-score [6, 16]: 0.0152 ± 0.17 | promoter activity interaction Z-score [6, 17]: -0.0453 ± 0.22 | promoter activity interaction Z-score [6, 18]: 0.121 ± 0.0073 | promoter activity interaction Z-score [6, 19]: -0.333 ± 0.19 | promoter activity interaction Z-score [6, 20]: -0.143 ± 0.091 | promoter activity interaction Z-score [6, 21]: -0.248 ± 0.045 | promoter activity interaction Z-score [6, 22]: 0.0524 ± 0.1 | promoter activity interaction Z-score [6, 23]: 0.0254 ± 0.36 | promoter activity interaction Z-score [7, 8]: -0.595 ± 0.65 | promoter activity interaction Z-score [7, 9]: -0.333 ± 0.39 | promoter activity interaction Z-score [7, 10]: 0.343 ± 0.15 | promoter activity interaction Z-score [7, 11]: -0.571 ± 0.34 | promoter activity interaction Z-score [7, 12]: -0.0385 ± 0.61 | promoter activity interaction Z-score [7, 13]: -0.394 ± 0.82 | promoter activity interaction Z-score [7, 14]: -0.578 ± 0.57 | promoter activity interaction Z-score [7, 15]: 1.04 ± 1.6 | promoter activity interaction Z-score [7, 16]: -0.749 ± 0.67 | promoter activity interaction Z-score [7, 17]: 0.176 ± 0.046 | promoter activity interaction Z-score [7, 18]: -0.0706 ± 0.3 | promoter activity interaction Z-score [7, 19]: 0.0714 ± 0.89 | promoter activity interaction Z-score [7, 20]: -0.414 ± 0.029 | promoter activity interaction Z-score [7, 21]: -0.30805 ± 0.0003 | promoter activity interaction Z-score [7, 22]: -0.0487 ± 0.27 | promoter activity interaction Z-score [7, 23]: -0.39 ± 1.4
